Drawing on PubChem BioAssay AID1745853 (National Center for Advancing Translational Sciences (NCATS), 2022), this text covers activity change, negative = inhibition for twelve compounds.

Each structure is given as a SMILES string. Values joined by “and” are separate entries in the source; they are usually repeats but may differ in a detail not shown here. Identical values can stand only once. Out of some 25,000 compounds screened, about 970 (3.9%) were called active. Inconclusive results (about 8%) are left out. No rule for the calls is given here. This excerpt belongs to a sample that is enriched for actives.

Common to all, as to assay: Primary Screen for Target Class Profiling of Small Molecule Inhibitors of Methyltransferases
The target of test [1] is Catechol O-methyltransferase (Homo sapiens) (UniProt P21964). As to conditions: purified enzyme, MTase-Glo SAH luminescence; activity change, negative = inhibition: at 40 µM, stronger effect = lower value; outcome: 40 uM. From the text:
(§1) PI: Matthew D. Hall Ph.D. and Quinlin M. Hanson Ph.D.
(§2) National Center for Advancing Translational Sciences (NCATS)
(§3) National Institute of Health (NIH), Rockville, MD
(§4) Target class profiling (TCP) is a chemical biology approach amenable to investigating understudied biological targets. TCP is achieved by developing a generalizable assay platform and applying it to screen a curated set of compound libraries against representative members of a target class. Small molecule methyltransferases (SMMTase) are a subclass of methyltransferase that act on metabolites to modulate signaling pathways, metabolize xenobiotics, or balance the available methyl pool. We screened four curated libraries totaling 27,574 unique compounds against the SMMTases nicotinamide N-methyltransferase (NNMT), phenylethanolamine N-methyltransferase (PNMT), histamine N-methyltransferase (HNMT), glycine N-methyltransferase (GNMT), catechol O-methyltransferase (COMT), and guanidinoacetate N-methyltransferase (GAMT). The data generated by this TCP can be leveraged for informed tool molecule development. For example, in the associated publication we identified a chemotype of HNMT-selective inhibitors. Additionally, we identified a putative SMMTase-selective inhibitor with potential as a tool molecule for studying broader methyltransferase biology.
(§5) High-through put screening assays were developed at the National Center for Advancing Translational Science (NCATS) for the enzymes NNMT, PNMT, HNMT, GNMT, COMT, and GAMT. Enzymatic activity was measured as a function of SAM cofactor conversion using the MTase Glo kit (Promega) for all enzymes. All assays were performed in 1536-well format with substrates and SAM concentrations at KM values. Enzyme concentration and assay timing were optimized for 10-20% SAM conversion. Initial screening of 27,574 compounds was done as single-point assays using the highest compound concentration (40 uM). […] These compounds were replated in 11-point dose response and assayed against NNMT, PNMT, HNMT, GNMT, COMT, GAMT, and a counter-assay. The IC50 and efficacy (maximal response) values were determined for each dose-response curve. These values are also accounted for in the area under the curve (AUC) values.
(§6) PROTOCOL TABLE (as described by Inglese J, Shamu CE and Guy RK. 2007)
(§7) SEQUENCE No. (e.g., 1, 2, 3, etc.); […] (e.g., Cells, Incubation, Reagent, etc.); VALUE; DESCRIPTION.
(§8) 1; Reagent; 2 uL; SMMTase Enzyme (2x) in reaction buffer, columns 1- 48.
(§9) 2; Reagent; 1 uL; SAM (4x) in reaction buffer, columns 1-48.
(§10) 3; Controls; 23 nL; DMSO in column 4; sinefungin in DMSO (0 uM - 40 uM) in 7-point 1:2 dilution series (n = 2) in column 2.
(§11) 4; Compounds; 23 nL; Columns 5-48.
(§12) 5; Reagent; 1 uL; Substrate (4x) in reaction buffer, columns 2-48.
(§13) 6; Time; 20-30 min; Incubation.
(§14) 7; Reagent; 1 uL; MTase-Glo reagent (5X), columns 1-48.
(§15) 8; Time; 30 min; Incubation.
(§16) 9; Reagent; 5 uL; MTase-Glo Detection reagent, columns 1-48.
(§17) 10; Time; 30 min; Incubation, luminescence evolution.
(§18) 11; Detection; Luminescence; ViewLux uHTS Microplate Imager (PerkinElmer).
(§19) NOTES (numbers refer to Sequence numbers above)
(§20) 1, 2, 5. White Medium Binding Greiner 1536-well plates (Cat #789175-F, Greiner Bio-One, Monroe, NC); Reaction buffer: 50 mM Tris, pH 8.0, 3 mM MgCl2, 1 mM EDTA, 50 mM NaCl, 1 mM DTT, and 0.1 mg/mL BSA. Evaporation was prevented by covering assay plates with metal lids containing holes to allow gas diffusion.
(§21) 1. Six SMMTase were profiled: HNMT, GNMT, PNMT, COMT, NNMT, GAMT
(§22) 5. The corresponding substrate was used for each enzyme: HNMT - 5.3 uM Histamine; GNMT - >500 uM Glycine; PNMT - 16.2 uM Norephinephrine; COMT - 13.7 uM Norephinephrine; NNMT - 3.8 uM Nicotinamide; GAMT - 2.5 uM Guanidinoacetate.6, 8, 10. Room temperature
(§23) 6. Final reaction conditions: 10 nM COMT, 5 uM SAM, 15 uM norepinephrine, 50 mM Tris, pH 8.0, 3 mM MgCl2, 1 mM EDTA, 50 mM NaCl, 1 mM DTT, and 0.1 mg/mL BSA; refer to tables 2 and S1 for specific timing.
8. […]

For test [2], the target named is Glycine N-methyltransferase (Homo sapiens) (UniProt Q14749). As to conditions: purified enzyme, MTase-Glo SAH luminescence; measured here: GNMT inhibition; at 40 µM; stronger effect = lower value.
Glycine N-methyltransferase (Homo sapiens), sequence (Q14749 whole entry, looked up): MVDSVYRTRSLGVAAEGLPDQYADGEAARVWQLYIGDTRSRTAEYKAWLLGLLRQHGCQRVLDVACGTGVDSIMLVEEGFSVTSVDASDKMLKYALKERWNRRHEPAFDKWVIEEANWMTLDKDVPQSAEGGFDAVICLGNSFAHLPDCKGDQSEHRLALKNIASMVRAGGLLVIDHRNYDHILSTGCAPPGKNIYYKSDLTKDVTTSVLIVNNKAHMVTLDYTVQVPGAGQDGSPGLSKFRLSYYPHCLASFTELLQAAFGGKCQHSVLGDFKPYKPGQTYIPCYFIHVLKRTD
Excerpt: as §1, §2, §3, §4, §5, §6, §7, §8, §9, §10, §11, §12, §13, §14, §15, §16, §17, §18, §19, §20, §21, §22, §23
8. […]

The target in test [3] is Guanidinoacetate N-methyltransferase (Homo sapiens) (UniProt Q14353). As to conditions: purified enzyme, MTase-Glo SAH luminescence; measured here: GAMT inhibition; at 40 µM; stronger effect = lower value.
Excerpt: as §1, §2, §3, §4, §5, §6, §7, §8, §9, §10, §11, §12, §13, §14, §15, §16, §17, §18, §19, §20, §21, §22, §23
8. […]

The target in test [4] is Histamine N-methyltransferase (Homo sapiens) (UniProt P50135). As to conditions: purified enzyme, MTase-Glo SAH luminescence; measured here: HNMT inhibition; at 40 µM; stronger effect = lower value.
Histamine N-methyltransferase (Homo sapiens), sequence (P50135 whole entry, looked up): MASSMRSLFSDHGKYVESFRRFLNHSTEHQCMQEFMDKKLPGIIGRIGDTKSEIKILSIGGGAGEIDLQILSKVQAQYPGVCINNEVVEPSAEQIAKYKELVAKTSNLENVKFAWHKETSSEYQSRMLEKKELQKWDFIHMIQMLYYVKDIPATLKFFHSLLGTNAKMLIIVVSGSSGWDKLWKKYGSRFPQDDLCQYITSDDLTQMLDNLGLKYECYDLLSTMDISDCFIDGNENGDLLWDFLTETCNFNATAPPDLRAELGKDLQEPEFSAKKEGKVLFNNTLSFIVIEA
Excerpt: as §1, §2, §3, §4, §5, §6, §7, §8, §9, §10, §11, §12, §13, §14, §15, §16, §17, §18, §19, §20, §21, §22, §23
8. […]

Test [5] addresses Nicotinamide N-methyltransferase (Homo sapiens) (UniProt P40261). As to conditions: purified enzyme, MTase-Glo SAH luminescence; measured here: NNMT inhibition; at 40 µM; stronger effect = lower value.
Excerpt: as §1, §2, §3, §4, §5, §6, §7, §8, §9, §10, §11, §12, §13, §14, §15, §16, §17, §18, §19, §20, §21, §22, §23
8. […]

The target of test [6] is Phenylethanolamine N-methyltransferase (Homo sapiens) (UniProt P11086). As to conditions: purified enzyme, MTase-Glo SAH luminescence; measured here: PNMT inhibition; at 40 µM; stronger effect = lower value.
Phenylethanolamine N-methyltransferase (Homo sapiens), sequence (P11086 whole entry, looked up): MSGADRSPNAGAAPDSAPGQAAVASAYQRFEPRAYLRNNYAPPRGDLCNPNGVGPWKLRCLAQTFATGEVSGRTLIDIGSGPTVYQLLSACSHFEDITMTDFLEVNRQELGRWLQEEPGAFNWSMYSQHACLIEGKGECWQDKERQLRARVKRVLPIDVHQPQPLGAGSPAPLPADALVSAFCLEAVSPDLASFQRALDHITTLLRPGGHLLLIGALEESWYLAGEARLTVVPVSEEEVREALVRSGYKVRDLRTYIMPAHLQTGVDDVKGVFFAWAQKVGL
Excerpt: as §1, §2, §3, §4, §5, §6, §7, §8, §9, §10, §11, §12, §13, §14, §15, §16, §17, §18, §19, §20, §21, §22, §23
8. […]
% is scaled to controls: 0 for no effect and ±100 for the full control effect.

Nicotinamide N-methyltransferase (Homo sapiens), sequence (P40261 whole entry, looked up): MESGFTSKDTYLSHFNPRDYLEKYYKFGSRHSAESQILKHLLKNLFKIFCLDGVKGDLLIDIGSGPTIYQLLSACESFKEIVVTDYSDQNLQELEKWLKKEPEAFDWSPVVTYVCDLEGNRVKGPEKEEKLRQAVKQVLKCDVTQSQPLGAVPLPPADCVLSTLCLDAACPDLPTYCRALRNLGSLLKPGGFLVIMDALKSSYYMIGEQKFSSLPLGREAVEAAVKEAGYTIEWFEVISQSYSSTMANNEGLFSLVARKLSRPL
Catechol O-methyltransferase (Homo sapiens), sequence (P21964 whole entry, looked up): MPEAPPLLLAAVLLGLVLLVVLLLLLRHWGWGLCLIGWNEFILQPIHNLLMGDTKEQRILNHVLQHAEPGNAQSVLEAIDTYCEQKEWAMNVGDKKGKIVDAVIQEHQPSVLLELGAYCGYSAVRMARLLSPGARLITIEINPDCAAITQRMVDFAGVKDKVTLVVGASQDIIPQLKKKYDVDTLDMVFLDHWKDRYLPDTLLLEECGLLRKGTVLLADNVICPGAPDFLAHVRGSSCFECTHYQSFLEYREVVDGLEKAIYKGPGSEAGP

For the compound `O=C(Cn1nc2n(Cc3ccc(F)cc3)c(=O)c3ccccc3n2c1=O)c1cccc(Cl)c1`, the activity change, negative = inhibition in test [1] was 5.66% (inactive); in test [2], 4.51%; in test [3], 0%; in test [4] it was 7.94%; in test [5] it was -8.66%; in test [6], 4.49%.
For `COCCN1CC2(CCC1=O)CCN(C(=O)[C@@H]1C[C@@H](O)CN1)CC2`, the activity change, negative = inhibition in test [1] was 4.29% (inactive); in test [2], -0.827%; in test [3], -1.32%; in test [4], 1.21%; in test [5] it was 0.29%; in test [6], -19.8%.
As for `Clc1cc(NCc2ccccn2)n2nccc2n1`, the activity change, negative = inhibition in test [1] was -4.71% (inactive); in test [2] it was -11.1%; in test [3] it was -2.25%; in test [4], -0.734%; in test [5], -13.1%; in test [6] it was 6.59%.
As for `C=C(C)Cn1c(=O)[nH]c2ccccc21`, the activity change, negative = inhibition in test [1] was 7.05% (inactive); in test [2], -1.89%; in test [3], 0%; in test [4] it was 7.74%; in test [5], 13.6%; in test [6], 4.12%.
Regarding `O=C1N2CCCC2CN1C1CCN(Cc2ccsc2)CC1` (configuration not stated), the activity change, negative = inhibition in test [1] is 3.52% (inactive); in test [2], -1.71%; in test [3], 0.192%; in test [4], 0.939%; in test [5] it was -3.94%; in test [6] it was 6.61%.
For the compound `CCN(CC)CCCC(C)Nc1ccnc2cc(Cl)ccc12` (configuration not stated), the activity change, negative = inhibition is 5.5% (active) and -5.08% (active) in test [1]; -0.101% and -1.02% in test [2]; 6.48% and -3.06% in test [3]; -64.7% and -54.2% in test [4]; -4.26% and -11.8% in test [5]; 6.95% and -8.55% in test [6].
`CC(C)n1c(=O)c2ccc(C(=O)NC3CCCCC3)cc2n2c(=O)n(CC(=O)NC3CCCCC3)nc12`: the activity change, negative = inhibition in test [1] is -2.65% (inactive); in test [2], -0.578%; in test [3] it was -0.047%; in test [4], 2.13%; in test [5] it was -1.76%; in test [6] it was -1.89%.
`C[C@@H]1C[C@H]2O[C@@]3(O[C@@H]2C(C)(C)O)C(O)[C@@]2(C)C4CCC5C(C)(C)[C@@H](O[C@H]6OC[C@H](O)[C@@H](O)[C@@H]6O)CC[C@@]56C[C@@]46CC[C@]2(C)C13` (some centres not stated): the activity change, negative = inhibition was -3.8% (inactive) in test [1]; 0% in test [2]; -1.51% in test [3]; -4.39% in test [4]; -13.7% in test [5]; -0.709% in test [6].
As for `COc1cccc(C(=O)N(CC(C)C)CC2CN(C(=O)Nc3ccccc3)CCO2)c1` (configuration not stated), the activity change, negative = inhibition was -3.51% (inactive) in test [1]; -5.73% in test [2]; -3.93% in test [3]; -3.02% in test [4]; -7.14% in test [5]; 0.149% in test [6].
With `O=C(c1coc(CN2CCN(C/C=C/c3ccccc3)CC2)n1)N1CCC[C@H]1CO`, the activity change, negative = inhibition in test [1] is 1.4% (inactive); in test [2] it was -0.744%; in test [3], 2.52%; in test [4], 0.892%; in test [5], -2.33%; in test [6] it was 15.6%.
In the case of `C/C=C\NC(=O)C1NC(=O)C(CC(N)=O)NC(=O)C(NC(=O)C(=O)C(C)CC)Cc2ccc(O)c(c2)-c2cccc3c2NC(=O)C3(O)C1O` (configuration not stated), the activity change, negative = inhibition was -7.46% (inactive) in test [1]; -2.05% in test [2]; -15.1% in test [3]; -0.643% in test [4]; -26.2% in test [5]; -2.58% in test [6].
`CC1(C)CCC2(C(=O)OC3OC(COC4OC(CO)C(O)C(O)C4O)C(O)C(O)C3O)CCC3(C)C(=CCC4C5(C)CCC(O)C(C)(C(=O)O)C5CCC43C)C2C1O` (configuration not stated): the activity change, negative = inhibition in test [1] is -56.4% (active); in test [2] it was 0%; in test [3] it was 5.96%; in test [4] it was 11.8%; in test [5] it was -7.28%; in test [6], 4.84%.
